Data as given in PubChem BioAssay (NCI).
About 79,000 compounds went through this panel and 15% of them were active in at least one assay; those are over-represented in the sample as a whole. No stated cut-off is given here; in the data, active means growth inhibition above about 70%; inactive means the rest.

How the values were obtained:
[1] = NCI Yeast Anticancer Drug Screen. Data for the rad50 strain (AID 155);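 further: 0% = growth of vehicle-only cultures of the same strain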; conditions: S. cerevisiae rad50 strain growth inhibition; at 50.0 µM; active compounds read high
How it was run: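 Yeast carrying a defined DNA repair defect were exposed to test compounds, and growth was compared with vehicle-treated controls to give percent inhibition.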

[2] = NCI Yeast Anticancer Drug Screen. Data for the mec2-1 strain (AID 157); conditions: S. cerevisiae mec2-1 strain, at 50.0 µM, active compounds read high
How it was run: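 mec2-1 yeast strain, carrying an alteration in DNA damage repair or cell cycle control, was exposed to compounds; growth inhibition was measured relative to vehicle-treated controls.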

[3] = NCI Yeast Anticancer Drug Screen. Data for the sgs1 mgt1 strain (AID 161);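 further: 0% = growth of cultures given vehicle only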; conditions: S. cerevisiae sgs1 mgt1 strain, at 50.0 µM, active compounds read high
How it was run: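 Growth of a repair-deficient yeast mutant was monitored after compound treatment and expressed as inhibition relative to vehicle-treated cultures.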

[4] = NCI Yeast Anticancer Drug Screen. Data for the cln2 rad14 strain (AID 165);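 further: 0% = growth equal to vehicle treated cultures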; conditions: S. cerevisiae cln2 rad14 strain, at 50.0 µM, active compounds read high
How it was run: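 Yeast carrying cln2 and rad14 alterations (cell cycle control and DNA damage repair) were exposed to compounds. Growth inhibition was measured against vehicle-treated controls.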

[5] = NCI Yeast Anticancer Drug Screen. Data for the bub3 strain (AID 167); conditions: S. cerevisiae bub3 mutant strain, at 50.0 µM, active compounds read high
How it was run: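 Compounds were applied to a genetically altered yeast strain carrying a cell-cycle control defect. Growth inhibition was scored against vehicle-treated controls.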

[6] = NCI Yeast Anticancer Drug Screen. Data for the mlh1 rad18 strain (AID 175); conditions: S. cerevisiae mlh1 rad18 strain growth inhibition; at 50.0 µM; active compounds read high
How it was run: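 Growth inhibition of the yeast strain was measured after compound exposure and expressed relative to vehicle-treated controls. The strain carries defined defects in DNA damage repair.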

Measured: growth inhibition

Cc1cn(C2CC(OC(=O)C(Cc3ccccc3)NC(=O)OCc3ccccc3)C(COC(=O)C(Cc3ccccc3)NC(=O)OCc3ccccc3)O2)c(=O)[nH]c1=O (configuration not stated)
inactive: [1] -14.9% | [2] -3.65% | [3] -13.3% | [4] -26.7% | [5] -12.9% | [6] 14.3%

O=[N+]([O-])c1cc(Cl)ccc1NC(Nc1ccc(Cl)cc1[N+](=O)[O-])C(Cl)(Cl)Cl
inactive: [1] 44.5% | [2] 10.1% | [3] 28.4% | [4] -31.9% | [5] 3.6% | [6] 35.8%

COC(=O)c1ccc(C(=O)c2ccc(OC)cc2OC)cc1
inactive: [1] -0.1% | [2] -4.05% | [3] -0.85% | [4] -58.8% | [5] 4.15% | [6] -17.4%

NC(=S)N=Nc1c(O)[nH]c2ccccc12
inactive: [1] 12.8% | [2] -9.8% | [3] -5.9% | [4] 4.85% | [5] 9.95% | [6] 6.55%

COC(=O)c1nc(N)nc(C(=O)OC)c1C(=O)c1cc(Cl)ccc1Cl
inactive: [1] -8.35% | [2] -7.9% | [3] -1.25% | [4] -18.2% | [5] -6.3% | [6] -5.65%

CNC(=O)Nc1ccc(Cl)cc1C(=O)O
inactive: [1] -26.2% | [2] 2.45% | [3] -15.7% | [4] -72.2% | [5] -13.7% | [6] -7.45%

S=C(N1CCN(c2ccc(Cl)c(Cl)c2)CC1)N1CCN(c2ccc(Cl)c(Cl)c2)CC1
inactive: [1] 7.8% | [2] 22.2% | [3] 27.9% | [4] 12% | [5] 5.55% | [6] 20.2%

CNc1ncnc2c1ncn2C
inactive: [1] 20.8% | [2] 24.5% | [3] -7.1% | [4] -17.1% | [5] 1.6% | [6] -2.1%

CC(C)N1CC2CC(CN(C(=O)c3ccc(Cl)cc3)C2)C1
inactive: [1] -30.4% | [2] -8.45% | [3] -8.25% | [4] 2.95% | [5] -16.4% | [6] -5.9%

Cc1cccc(C)c1NC(=O)Nc1cccc(C(F)(F)F)c1
inactive: [1] -16.4% | [2] -29.4% | [3] -14.7% | [4] -22.4% | [5] -8.25% | [6] -17.8%

O=C(O)C12C3CCC(CC3)C1(C(=O)O)C1CCC2C1 (configuration not stated)
inactive: [1] -57.6% | [2] -12.4% | [3] -12.1% | [4] -24.1% | [5] 5.05% | [6] -1.2%

C=CC(C)Cc1ccccc1 (configuration not stated)
inactive: [1] 2% | [2] 1.05% | [3] 7.85% | [4] 24.1% | [5] 31.5% | [6] 25.2%

CC/C=C/C(C)c1cc(C(=O)O)ccc1OC (configuration not stated)
inactive: [1] 10.9% | [2] 4.3% | [3] 13.4% | [4] 6.55% | [5] -13.2% | [6] 18%

CCOc1ccc(N)c([N+](=O)[O-])c1
inactive: [1] 4.65% | [2] 21.9% | [3] 22.9% | [4] -34.4% | [5] -7.75% | [6] 3.1%

COc1ccccc1NCS(=O)(=O)O
inactive: [1] -7.2% | [2] -2.5% | [3] -5.95% | [4] -60.2% | [5] 11.2% | [6] -8.1%

O=C(COc1ccc(Cl)cc1)N1N=C(c2ccc(Cl)cc2)CC1(O)c1ccccc1 (configuration not stated)
inactive: [1] -15.8% | [2] -29.8% | [3] -8.9% | [4] 0.85% | [5] -18.2% | [6] -10.6%

C=C1CC(C)(COc2ccc3c(C)cc(=O)oc3c2)OC1=O (configuration not stated)
inactive: [1] 52.9% | [2] 46.1% | [3] 47.8% | [4] 48.5% | [5] 20.4% | [6] 54.5%

COc1ccc(C(C)S(=O)(=O)c2ccccc2)cc1OC (configuration not stated)
inactive: [1] 6.2% | [2] 8.8% | [3] -2.9% | [4] -5.9% | [5] 6.1% | [6] 5.5%

CC(=O)/C=C/C=C\C=C/N=C(c1ccccc1)c1ccccc1
inactive: [1] -7.5% | [2] -1.1% | [3] -2.7% | [4] 3% | [5] 26.1% | [6] -3.85%

O=C(NO)c1ccc(Cl)cc1Cl
inactive: [1] 57.9% | [2] -0.8% | [3] 37.7% | [4] -11.9% | [5] 18.6% | [6] 43.7%

O=C1C=C(n2ccccc2=O)CCC1
inactive: [1] 8.05% | [2] 2.15% | [3] 11.4% | [4] -29.1% | [5] -1.8% | [6] 0.05%

C[Si](C)(C)COC(N)=O
inactive: [1] -5.5% | [2] 10.8% | [3] -12.4% | [4] 8.1% | [5] 9.4% | [6] 0.45%

CCN(CC)CCOC(=O)Nc1c(Cl)cccc1Cl
inactive: [1] -3.75% | [2] -16.7% | [3] 8.6% | [4] 9.4% | [5] 9.25% | [6] 6.05%

CSC(=O)Oc1ccc([N+](=O)[O-])cc1
inactive: [1] 6.25% | [2] 1.55% | [3] -6.7% | [4] -38.3% | [5] 12.5% | [6] -2.9%

O=C(Nc1nc2ccccc2[nH]1)C(F)(F)F
inactive: [1] -6.8% | [2] -13.4% | [3] -3.85% | [4] 5.55% | [5] -2.55% | [6] 20%

C#CCOc1ccc(O)c(C(=O)OCCCOC(=O)c2cc(OCC#C)ccc2O)c1
inactive: [1] 16.1% | [2] 6.95% | [3] -3.9% | [4] 16.9% | [5] -2.1% | [6] 15.1%

CCOC(=O)C1=C(C)N(C2OC(COC(=O)c3ccccc3)C(OC(=O)c3ccccc3)C2OC(=O)c2ccccc2)C(=S)NC1c1ccccc1 (configuration not stated)
inactive: [1] -0.8% | [2] -27.1% | [3] 10.6% | [4] -2.6% | [5] -4.85% | [6] -6.05%

Cc1ccc(S(=O)(=O)Oc2cccc(C)c2)cc1
inactive: [1] 1.1% | [2] 17.1% | [3] 23% | [4] -69% | [5] 14.7% | [6] 33.7%

O=C(Nc1cccc2c1C(=O)c1cc(Cl)ccc1C2=O)c1ccccc1
inactive: [1] -2.7% | [2] 0.1% | [3] 4% | [4] -38.9% | [5] 5% | [6] -2.3%

NC(=O)c1csc(C2OC3COP(=O)(O)OC3C2O)n1 (configuration not stated)
inactive: [1] -21.1% | [2] -26.2% | [3] -38.6% | [4] -5.65% | [5] -29.1% | [6] -28.9%

CCOc1ccc(OCC)c(NC(C)=O)c1
inactive: [1] -1.95% | [2] 4.05% | [3] 3.95% | [4] 5.5% | [5] 13.8% | [6] -3.6%

CC(=O)C(CCC(=O)O)(CCC(=O)O)c1ccccc1
inactive: [1] 2% | [2] 21.6% | [3] 5.3% | [4] -49.4% | [5] 13.7% | [6] 20.2%

COc1ccc(CCn2cnc3ccccc32)cc1
inactive: [1] -44.1% | [2] -34.6% | [3] -34.5% | [4] -4.05% | [5] -11.4% | [6] -18.9%

Cc1nc2cncnc2n(CCN2CCOCC2)c1=O
inactive: [1] 15.1% | [2] 16.2% | [3] 23.2% | [4] -2.35% | [5] -2.45% | [6] 20.4%

O=C(NNC1=NCCCN1)c1ccco1
inactive: [1] 2.1% | [2] -0.75% | [3] 9.25% | [4] -22.2% | [5] 7.5% | [6] -3.85%

CC1=CC(=Nc2ccc(N(C)C)cc2)C(C)=CC1=O
inactive: [1] -11.1% | [2] -28.3% | [3] -2.4% | [4] -30.6% | [5] 5.4% | [6] -4.35%

NC(=O)c1csc(C2O[C@@H](COP(=O)(O)OP(=O)(O)OC[C@H]3OC(n4cnc5c(N)ncnc54)[C@H](O)[C@@H]3O)[C@H](O)[C@@H]2O)n1 (some centres not stated)
inactive: [1] 28.8% | [2] -0.75% | [3] -0.55% | [4] -37.5% | [5] 2.75% | [6] 10.9%
